Results from ChEMBL document CHEMBL1157539, “Thousands of chemical starting points for antimalarial lead identification” (Nature, 2010).

tested on: Plasmodium falciparum; test: GSK_TCMDC: Inhibition of Plasmodium falciparum Dd2 in whole red blood cells, using parasite LDH activity as an index of growth. Test compounds present at 2uM; assay type: functional

SMILES	Inhibition [%]
OC(Cn1ccnc1)(c1ccc(Cl)cc1Cl)C1CCCCC1 (centres undefined)	58
CC(C)[C@@H](C(=O)NCc1cccc(C(F)(F)F)c1)N1C(=O)CCC1C(=O)Nc1ccc([N+](=O)[O-])cc1 (some centres undefined)	2
Nc1nc(N)c2c(ccc3c2ccn3Cc2ccc(OCc3ccccc3)cc2)n1	1
CCC1CCCCN1S(=O)(=O)c1ccc(NC(=O)c2cc(C)on2)cc1 (centres undefined)	53
Cl.O=C(Nc1ccc2nccc(N3CCN4CCC[C@H]4C3)c2c1)c1ccc(Cl)c(Cl)c1	98
CN(C)Cc1ccc2cc(NC(=O)c3ccc(-c4ccc(Cl)cc4)cc3)ccc2n1.O=C(O)C(F)(F)F	30
O=C(Nc1ccc(Br)cc1)N(CCN1CCOCC1)CC(O)COc1ccc(Cl)c(F)c1.O=C(O)C(F)(F)F (centres undefined)	30
O=C(O)c1cc(OCC(O)COc2ccc(O)c(C(=O)O)c2)ccc1O	6
N#CCCN1CCN(Cc2cccc(-c3ccc(-c4nc5cc(F)ccc5[nH]4)cc3)c2)CC1.O=C(O)C(F)(F)F	35
COc1ccc(C(=O)Nc2cc(Br)c3c(c2)CNCC3)cc1Br.Cl	8
Cc1nc(N2CCC(C)CC2)c2c3c(sc2n1)CCCC3	39
CC(C)(CNC(=O)C1CCN(Cc2ccc(Cl)cc2)CC1)c1nc(-c2ccc(Cl)c(O)c2)c(-c2ccncc2)[nH]1.Cl	83
COc1c(C=NNc2nc(=Nc3ccccc3)[nH]c(=Nc3ccccc3)[nH]2)ccc(Br)c1O	37
CCOC(=O)c1ccc(NC(=O)Nc2ccc(-c3cccc(-c4nc5ccccc5[nH]4)c3)cc2)cc1	99
